# Source: PubChem
# FLuc counter = inhibits or activates purified firefly luciferase, miR-21 counter-screen. purified FLuc, Km substrates, luminescence inhibition. Potency, µM (titrated, usually from 57.5 µM), for inactives: at the top dose activity change, negative = inhibition, most hits filed as inhibitors. actives 6.9% (n = 360,000). AID 588342;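 further: plate controls were vehicle for no effect and reference inhibitor for full effect; nearly all actives have a fitted effect of over 55% in size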
# Target sequence (P08659 whole entry, looked up): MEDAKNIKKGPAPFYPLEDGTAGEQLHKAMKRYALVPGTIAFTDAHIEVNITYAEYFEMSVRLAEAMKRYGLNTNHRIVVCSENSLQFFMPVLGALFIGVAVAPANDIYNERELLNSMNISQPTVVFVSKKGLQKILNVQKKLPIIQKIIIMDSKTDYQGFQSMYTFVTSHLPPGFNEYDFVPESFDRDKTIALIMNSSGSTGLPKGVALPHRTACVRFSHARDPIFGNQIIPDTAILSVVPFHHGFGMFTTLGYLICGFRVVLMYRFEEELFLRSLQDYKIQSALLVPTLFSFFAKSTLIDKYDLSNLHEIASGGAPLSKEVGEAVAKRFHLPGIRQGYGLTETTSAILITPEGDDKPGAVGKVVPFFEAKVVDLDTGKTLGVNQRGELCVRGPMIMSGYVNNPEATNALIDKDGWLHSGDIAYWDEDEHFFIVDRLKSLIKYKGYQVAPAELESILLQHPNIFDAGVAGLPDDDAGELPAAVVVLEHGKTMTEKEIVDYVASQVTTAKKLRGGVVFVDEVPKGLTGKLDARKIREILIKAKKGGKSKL
#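 Biochemical qHTS of compounds, final roughly 60 µM downward over six points, against 10 nM purified firefly luciferase using Km concentrations of substrates (10 uM D-luciferin, 10 uM ATP) in Tris acetate pH 7.5 buffer; luminescence output.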
# ELG1 genotox = induces genotoxicity in HEK293T cells with luciferase-tagged ELG1. HEK293T ELG1-luciferase reporter, luminescence, 16 h. Potency, µM (doses to about 46 µM), for inactives: at the highest dose activity change, positive = activation, most hits filed as activators. actives 1.3% (n = 330,000). AID 504466; further: % of control where 0% means no effect; nearly all actives have a fitted effect of over 60% in size
#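 16 hr compound incubation (37 °C, 5% CO2) of HEK293T cells carrying luciferase-tagged ELG1; luciferase then measured by ONE-Glo luminescence after 30 min at RT.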
# Rab9 prom act = Rab9 promoter activation; Huh7 Rab9 promoter-luciferase reporter, luminescence, 24 h; Potency, µM (titrated, usually from 9.22 µM), for the others: top-dose activation, negative = inhibition, most hits filed as activators; actives 2.8% (n = 320,000); further: % of control where 0% means no effect; nearly all actives have a fitted effect of over 60% in size
#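 Quantitative HTS format; Huh7 Rab9-luciferase reporter cells (1500/well) receive compound 2 h post-plating, incubate 24 h at 37 °C, then get luciferase reagent for 10 min before luminescence reading.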
# SMN2 splice up = increases expression of the SMN2 splice variant; HEK293 SMN2-luciferase splicing reporter, luminescence, 30-36 h; Potency, µM (top dose mostly 46.1 µM), for inactives: at the highest dose activity change, positive = activation, most hits filed as activators; actives 2.8% (n = 210,000); AID 1458; further: % of control where 0% means no effect; nearly all actives have a fitted effect of over 55% in size
#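 qHTS luciferase splicing reporter: luminescence rises when SMN2 exon 7 is included in transfected HEK293 cells. Compound exposure lasted 30-36 h at 37C, with 4.5 mM final sodium butyrate as control, followed by a ONE-Glo read.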
# ELG1 DNA repair = inhibitors of ELG1-dependent DNA repair in HEK293T cells. HEK293T ELG1-luciferase reporter, luminescence, 16 h; DNA damage induced by 5-fluorouridine. Potency, µM (titrated, usually from 46.1 µM), without a hit: at the top dose activity change, negative = inhibition, hits mostly inhibitors. actives 2.3% (n = 330,000); further: on the % scale 0 is the no-effect control and ±100 the full control effect; nearly all actives have a fitted effect of over 55% in size
#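 DMSO vehicle served as the neutral condition. Each well held 2,000 cells given 5-fluorouridine plus compound; after 16 hr at 37 °C/5% CO2, ONE-Glo was added and luciferase measured 30 min later.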
# NPC1 prom act = activators of NPC1 promoter; Potency, µM (titrated, usually from 9.22 µM), without a hit: at the highest dose activation, usual class: activators; AID 485313; actives 2.4% (n = 320,000); Huh7 NPC1 promoter luciferase reporter, 24 h; further: % of control where 0% means no effect; nearly all actives have a fitted effect of over 60% in size
#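 Stably transfected Huh7 (NPC1 promoter→luciferase), 1500 cells/well in Opti-MEM + 10% FBS, 2 h settle, then compound 24 h at 37 °C. Luminescence after 10 min with Amplite reagent.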
# An asterisk follows results filed as active; ? = inconclusive; / = not tested or not shown; [ ] = dose if it differs, or a comment. A selection: hits, their analogues and other compounds. The true share with any hit is near 9.3%. The call rests on the fitted dose curve; in most records, active means well fitted curve in the direction sought with a large enough effect; inconclusive means small, poorly fitted or top-dose-only effect, or another doubt; inactive means no such curve, though single readings can be large; an effect the other way counts as inactive or inconclusive. Potency means the concentration at half of the fitted maximal effect.
SMILES,FLuc counter,ELG1 genotox,Rab9 prom act,SMN2 splice up,ELG1 DNA repair,NPC1 prom act
COc1ccc(-c2cc(=Nc3ccc(C(=O)O)cc3)c3cc(C)ccc3o2)cc1,9.53µM*,?,?,17.8µM*,?,?
Cc1ccc(N2CSC3=C(C#N)C(c4cccs4)CC(=O)N3C2)cc1 (stereo unspecified),?,?,?,8.5%,?,8.6%
Cc1ccc(NC(=O)c2cc3ccccc3o2)cc1Cl,3.38µM*,?,3.16µM*,/,?,3.98µM*
CSCc1ccc(C(=O)NCc2ccc(C)cc2)cc1,?,0.3%,-1.8%,-18.5%,?,-2.4%
Cc1csc(NC(=O)c2cc3c(s2)CCCCC3)n1,0.135µM*,0.206µM*,0.501µM*,1µM*,?,0.355µM*
Cc1ccc(-c2nnc(NCc3nc4ccccc4[nH]3)c3ccccc23)cc1S(=O)(=O)N(C)C,-1.5%,-11.6%,-1.8%,-60.3%,10.3µM*,-0.5%
CN(c1ccccc1)S(=O)(=O)c1cccc(NC(=O)C2=NNC(=O)CC2)c1,/,-3.8%,/,/,16.4µM*,/
Cc1ccn2cc(CC(=O)O)nc2c1,3.1%,0.9%,3.5%,/,-2.0%,-4.2%
COc1ccc(Nc2nnc(SCC(=O)N3CC(=O)Nc4ccccc43)s2)cc1,8.49µM*,-0.9%,15.4%,/,3.3%,14.1%
COCCCNC(=O)/C(=C\c1cccn1C)NC(=O)c1cccs1,5.2%,2.5%,-1.6%,6.6%,12.3%,-1.7%
COc1cc(OC)cc(-c2cc3ncccc3cn2)c1,?,10.3%,-1.1%,/,?,14.4%
CC(C)(C)NC(=O)Nc1ccc2nccnc2c1,23.9µM*,?,3.55µM*,?,?,3.55µM*
Cc1ccccc1C1C(=O)c2ccccc2C1=O,-1.3%,-5.2%,7.0%,/,25.3%,-5.0%
Cc1nc(N2CCN(C)CC2)c2c(C)c(C(=O)Nc3ccc(C)c(F)c3)sc2n1,12.9%,?,-0.9%,-13.0%,-14.2%,-8.6%
Cc1ccc(-c2sc(-c3ccccc3)nc2CC(=O)Nc2ccccc2F)cc1,3.5%,2.9%,-3.8%,-30.0%,-16.0%,-8.8%
CCNC(=O)CN(CCc1ccccc1)S(=O)(=O)c1ccc(OC)cc1,-1.3%,-1.3%,3.0%,-16.6%,1.2%,0.8%
Cc1cc(C(=O)COC(=O)Cn2c(C(F)(F)F)nc3ccccc32)c(C)n1Cc1ccco1,21.3µM*,4.6%,7.1%,-0.3%,5.9%,0.0%
Cc1ccc(-n2ncc3c(Nc4cccc(C(F)(F)F)c4)ncnc32)cc1C,15.1µM*,/,/,/,/,/
CC(=O)Nc1ccc(NC(=S)NC(=O)C2CC2)cc1,-14.6%,?,25.7%,/,?,14.1%
COc1ccc(N2CCN(C(=O)CN3C(=O)C4CC=CCC4C3=O)CC2)cc1 (stereo unspecified),2.0%,-5.0%,-2.1%,-12.8%,-0.7%,-1.5%
Cc1nn(-c2ccc(Cl)nn2)c(=O)c2ccccc12,16.9µM*,?,?,?,?,17.7%
Cc1cc(N2CCN(Cc3ccccc3)CC2)n2nc(C)c(-c3ccccc3)c2n1,0.1%,-4.4%,-6.0%,-25.2%,?,-1.1%
CCOc1ccc(NC(=O)c2ccc(OC)cc2)cc1,?,15.9%,20.1%[1.84 µM],12.6%,?,?
CCc1ccc(/C=C2/SC(=S)N(CCC(=O)Nc3ccc(C(=O)O)cc3)C2=O)cc1,0.849µM*,-3.7%,-6.0%,/,-3.1%,19.4%
COC(=O)[C@H](CC(C)C)NC(=O)Cn1cnc2c(OCc3ccccc3)ncnc21,/,1.6%,/,/,15.4%,/
SMILES,FLuc counter,ELG1 genotox,Rab9 prom act,SMN2 splice up,ELG1 DNA repair,NPC1 prom act
COc1ccc(-c2nc(SCC(=O)N(CC(C)C)c3c(N)n(Cc4ccccc4)c(=O)[nH]c3=O)n[nH]2)cc1,1.9µM*,-1.9%,-1.4%,/,25.4%,8.8%
O=C(NCCN1CCN(C(=O)c2c(F)cccc2F)CC1)C(=O)Nc1ccc(Cl)cc1,2.1%,-9.3%,-4.8%,/,7.3µM*,-1.4%
O=C(NCc1ccccc1)c1ccc(Cl)cc1,-2.6%,-2.5%,8.1%,/,6.2%,-3.8%
CC(=O)NCCc1nc2cc(NC(=O)c3ccc([N+](=O)[O-])cc3)ccc2n1C,15.1µM*,10.8%,?,/,?,?
COC(=O)c1ccc(C(=O)N2CCCC(Nc3ccc(C(C)C)cc3)C2)nc1 (stereo unspecified),-1.9%,-4.0%,0.3%,/,-2.7%,1.4%
O=C(N=C1SC2CS(=O)(=O)CC2N1Cc1ccccc1)C1CCCO1 (stereo unspecified),-0.7%,0.0%,-4.9%,/,6.7%,-0.5%
COc1ccc(-n2c(=S)[nH]c3cc(C(=O)NCc4cccnc4)ccc3c2=O)cc1,2.6%,-5.2%,2.1%,/,-11.7%,-0.5%
CC(=O)c1cc(OC(=O)N2CCOCC2)ccc1OC(=O)N1CCOCC1,0.0%,-0.2%,0.3%,5.3%,15.7%,1.0%
COc1ccc([C@]23Cc4ccccc4C(O2)c2c(c4ccc(OC)cc4oc2=O)O3)cc1,3.09µM*,/,2.4%[1.84 µM],/,/,18.6%[1.84 µM]
Cc1ccc(CC(=O)N2CCN(c3ccc([N+](=O)[O-])cc3)CC2)cc1,-1.9%,5.4%,2.0%,/,-21.8%,0.0%
Cc1ccc(S(=O)(=O)N2CCOCC2)cc1NC(=O)COC(=O)CNC(=O)c1ccc(Cl)cc1Cl,-2.6%,-1.0%,-0.6%,/,?,7.7%
Cc1cccc(-n2nc3c(c2NC(=O)C(C)C)CS(=O)(=O)C3)c1C,-0.4%,-0.2%,-6.1%,/,-1.5%,3.0%
O=C(Cn1c2ccccc2c2nc3n(c(=O)c21)CCCS3)Nc1ccccc1,-1.7%,10.6%,-6.7%,/,5.17µM*,-6.1%
COc1cc2ccccc2cc1C(=O)NC1CCCC1,/,9.8%,/,/,?,/
O=C(O)c1ccc2c(c1)S(=O)(=O)N=C1CCCCCN12,3.3%,2.1%,-3.4%,15.0%,-3.6%,-2.3%
Cc1c(-c2cccc(NC(=O)Nc3ccc(Cl)cc3)c2)nc2ncccn12,10.7µM*,/,/,/,/,/
O=C(Nc1ccc2c(c1)OCO2)c1ccc(N2CCCC2)c([N+](=O)[O-])c1,19µM*,3.1%,-1.3%,24.4%,?,13.7%
CSC1=NC(=O)/C(=C\c2cccc3ccccc23)S1,7.57µM*,5.7%,-6.2%,0.8%,0.0%,-15.8%
Cn1ncc(Cl)c1C(=O)Nc1ccc2c(c1)OCO2,-10.1%,13.0%,18.1%,/,26.9%,16.6%
